Source: PubChem BioAssay (NCATS)
“And” between values parts separate entries of the source, which are not always exact repeats. Equal entries are not always repeated. Records with an inconclusive call do not appear. The source made the active and inactive calls. Unless noted, the call rests on the fitted dose curve; in most records, active means well fitted curve in the direction sought with a large enough effect; inconclusive means small, poorly fitted or top-dose-only effect, or another doubt; inactive means no such curve, though single readings can be large; an effect the other way counts as inactive or inconclusive.

Key:
[1] = AP1 Signaling Pathway (AID 357; active means well fitted curve in either direction with a large enough effect, not every such curve was filed as active;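 further: ME-180 reporter cells stimulated with EGF at its EC50 level; on the % scale 0 is the no-effect control and ±100 the full control effect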); conditions: ME-180 AP-1-bla reporter, EGF-induced, beta-lactamase ratio, 5 h; at 38 µM (top of the series)
Outline: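 A ratiometric CCF4 readout (405 nm excitation; 460 and 530 nm emission) quantified AP-1-driven beta-lactamase in ME-180 cells after 5 h with compound and EC50 EGF; AC50 values were derived for activators and inhibitors.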

[2] = NFAT Signaling Pathway (AID 444; active means well fitted curve in either direction with a large enough effect, not every such curve was filed as active;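 further: carbachol stimulus at about its EC50 of 1 µM final; on the % scale 0 is the no-effect control and ±100 the full control effect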); conditions: Jurkat NFAT-bla M1, carbachol, beta-lactamase ratio, 5 h; at 38 µM (top of the series)
Outline: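 Jurkat cells with NFAT-driven β-lactamase reporter and co-expressed M1 receptor, stimulated with carbachol (final 1 uM, ~EC50), compound titration, 5 h at 37 °C. CCF4 loaded 1 h at RT; 460/530 nm ratio gave %activity and AC50.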

[3] = Stat Signaling Pathway (AID 446; active means well fitted curve in either direction with a large enough effect, not every such curve was filed as active;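 further: ME-180 cervical cancer cells given 40 pM IL-6 alongside compound; SIE-controlled beta-lactamase reporter measured as 460/530 nm FRET emission ratio; on the % scale 0 is the no-effect control and ±100 the full control effect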); conditions: ME-180 SIE beta-lactamase reporter, IL-6 stimulated, 5 h; at 38 µM (top of the series)
Outline: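 ME-180 cells carrying a SIE-driven beta-lactamase reporter are stimulated with 40 pM IL-6 for 5 h at 37C in the presence of compound. The 460/530 nm FRET substrate ratio is read after 2.5 h at RT. Data are normalised to 300 pM IL-6 and to 125 nM JAK inhibitor controls.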

[4] = target: Glucocorticoid receptor (Homo sapiens) (UniProt P04150); assay: GR-GFP Redistribution (AID 450;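 active means compounds whose dose series gives a full or clear partial fitted curve of increased nuclear translocation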; further: potency means the concentration at half of the fitted maximal effect); conditions: U2OS GR-GFP nuclear translocation, laser cytometry, 2 h
Glucocorticoid receptor (Homo sapiens), sequence (P04150 whole entry, looked up, the tested form may be a part): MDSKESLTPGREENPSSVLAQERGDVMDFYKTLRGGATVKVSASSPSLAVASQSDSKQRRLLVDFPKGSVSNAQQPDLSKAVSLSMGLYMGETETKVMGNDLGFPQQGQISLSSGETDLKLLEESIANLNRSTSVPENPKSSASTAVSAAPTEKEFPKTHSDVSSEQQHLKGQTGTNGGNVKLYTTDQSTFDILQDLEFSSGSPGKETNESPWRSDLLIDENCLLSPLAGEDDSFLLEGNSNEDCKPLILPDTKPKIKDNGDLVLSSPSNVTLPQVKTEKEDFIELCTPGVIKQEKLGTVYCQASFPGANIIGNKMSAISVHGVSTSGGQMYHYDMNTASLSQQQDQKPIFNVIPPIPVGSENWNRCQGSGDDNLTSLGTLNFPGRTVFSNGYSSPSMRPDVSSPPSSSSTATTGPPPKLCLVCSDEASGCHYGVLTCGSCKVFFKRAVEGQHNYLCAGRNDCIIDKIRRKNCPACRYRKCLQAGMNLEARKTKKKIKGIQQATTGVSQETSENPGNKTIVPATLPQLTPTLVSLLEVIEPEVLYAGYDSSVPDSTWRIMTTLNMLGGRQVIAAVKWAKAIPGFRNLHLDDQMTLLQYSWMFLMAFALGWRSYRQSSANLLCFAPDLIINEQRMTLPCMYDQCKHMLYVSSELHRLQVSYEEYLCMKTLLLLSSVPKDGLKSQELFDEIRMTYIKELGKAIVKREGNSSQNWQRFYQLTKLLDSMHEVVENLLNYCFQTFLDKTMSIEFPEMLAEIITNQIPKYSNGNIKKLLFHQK

[5] = target: Glucocorticoid receptor (Homo sapiens) (UniProt P04150); assay: GR-EFC Redistribution (AID 451; calls by dose curve; further: potency means the concentration at half of the fitted maximal effect); conditions: CHO-K1 GR-EFC translocation, beta-gal luminescence, 2 h
Outline: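 CHO-K1 cells expressing nuclear EA and GR-ED fragments of b-gal; compounds titrated up to 46 uM final, 2 h at 37 C. GR nuclear translocation read as complemented b-gal luminescence after 1 h RT detection.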

[6] = target: Mitogen-activated protein kinase 10 (Mus musculus) (UniProt Q61831); assay: JNK3 AlphaScreen Assay (AID 530; active means well fitted curve in either direction with a large enough effect, not every such curve was filed as active;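 further: kinase came from lysate of stimulated human HepG2 cells; signal reports phosphorylation of biotinylated GST-cJun 1-79 at Ser73 with 10 µM ATP; on the % scale 0 is the no-effect control and ±100 the full control effect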); conditions: JNK3 lysate, c-Jun phosphorylation; series mostly up to 57.1 µM
Outline: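 Pre-activated (IL-1β/TNFα) JNK3 in HepG2 lysates phosphorylates biotin-GST-cJun(1-79), 10 uM ATP; anti-phospho-cJun(Ser73) AlphaScreen read at room temperature, pH 7.6 Tris buffer. Compounds pre-incubated 15 min as titrations.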

[7] = target: 3',5'-cyclic-AMP phosphodiesterase 4B (Homo sapiens) (UniProt Q07343); assay: qHTS Assay for Inhibitors of PDE-IV (AID 607; active means well fitted activation curve with a large enough effect in the main read-out, with a control signal flat, not every such curve was filed as active; further: % of control where 0% means no effect); conditions: HEK293 ACTOne CNG channel cells, membrane potential fluorescence; series mostly up to 22.9 µM
3',5'-cyclic-AMP phosphodiesterase 4B (Homo sapiens), sequence (Q07343 whole entry, looked up): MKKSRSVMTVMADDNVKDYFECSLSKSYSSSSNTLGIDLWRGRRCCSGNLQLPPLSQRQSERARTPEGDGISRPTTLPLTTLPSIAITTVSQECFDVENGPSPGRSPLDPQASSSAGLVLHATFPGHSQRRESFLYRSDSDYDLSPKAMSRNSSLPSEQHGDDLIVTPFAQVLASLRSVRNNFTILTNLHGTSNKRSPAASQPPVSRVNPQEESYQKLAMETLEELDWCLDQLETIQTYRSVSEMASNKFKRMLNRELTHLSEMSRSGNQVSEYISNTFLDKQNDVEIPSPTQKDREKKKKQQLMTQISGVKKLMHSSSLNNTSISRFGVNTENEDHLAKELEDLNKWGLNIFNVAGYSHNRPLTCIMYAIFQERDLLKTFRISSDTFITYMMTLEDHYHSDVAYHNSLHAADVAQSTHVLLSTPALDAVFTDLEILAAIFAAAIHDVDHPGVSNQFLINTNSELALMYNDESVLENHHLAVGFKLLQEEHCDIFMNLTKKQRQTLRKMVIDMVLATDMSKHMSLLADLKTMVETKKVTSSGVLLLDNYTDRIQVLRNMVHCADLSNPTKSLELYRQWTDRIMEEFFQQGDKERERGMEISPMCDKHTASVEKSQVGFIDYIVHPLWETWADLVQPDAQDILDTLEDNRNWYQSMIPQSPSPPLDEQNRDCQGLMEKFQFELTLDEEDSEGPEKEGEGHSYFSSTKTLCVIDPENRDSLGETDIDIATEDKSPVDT
Outline: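 HEK293 ACTOne cells with CNG channel (1000/well), endogenous PDE4; membrane potential dye, compounds up to 22.9 uM final. Fluorescence Ex 535/Em 590; RO 20-1724 (100 uM final) as reference.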

[8] = target: Guanine nucleotide-binding protein G(i) subunit alpha-1 (Homo sapiens) (UniProt P63096); assay: qHTS Assay for Inhibitors of RGS12 GoLoco Motif Activity (Green Fluorophore) (AID 879); conditions: Galphai1/FITC-RGS12 GoLoco peptide, fluorescence polarization; series mostly up to 57.1 µM;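 further: 0% = labeled peptide with Gαi1 and full inhibition = labeled peptide alone without protein; negative values mean loss of peptide binding seen as reduced polarization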
Guanine nucleotide-binding protein G(i) subunit alpha-1 (Homo sapiens), sequence (P63096 whole entry, looked up): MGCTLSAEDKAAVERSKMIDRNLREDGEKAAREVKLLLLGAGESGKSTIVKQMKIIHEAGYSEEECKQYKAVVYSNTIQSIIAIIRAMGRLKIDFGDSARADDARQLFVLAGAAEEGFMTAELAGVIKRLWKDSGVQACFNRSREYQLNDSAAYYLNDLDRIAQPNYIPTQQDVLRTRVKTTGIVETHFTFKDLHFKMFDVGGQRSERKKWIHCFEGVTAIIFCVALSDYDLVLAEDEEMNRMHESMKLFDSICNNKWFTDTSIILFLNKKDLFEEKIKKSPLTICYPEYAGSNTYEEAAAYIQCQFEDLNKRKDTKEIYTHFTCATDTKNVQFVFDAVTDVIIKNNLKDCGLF
Outline: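 Fluorescence polarization assay: 50 nM Gαi1 with 10 nM FITC-labeled RGS12 GoLoco peptide in 10 mM Tris pH 7.5, 150 mM NaCl, 0.1 mM GDP, 0.05% NP40, 10 min at room temperature with compound.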

[9] = target: Cytochrome P450 2C9 (Homo sapiens) (UniProt P11712); assay: qHTS Assay for Inhibitors and Substrates of Cytochrome P450 2C9 (AID 883); conditions: recombinant CYP2C9, luciferin-H luminescence, 60 min; series mostly up to 57.1 µM; further: on the % scale 0 is the no-effect control and ±100 the full control effect; nearly all actives have a fitted effect of over 60% in size
Outline: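 10nM CYP2C9 + 100uM Luciferin-H (=KM), 25mM KPO4; cpd 10 min 37C; NADPH regen, 60 min 37C; stop/detect with P450 Glo-Buffer 20 min; luminescence. Norm. to 57uM sulphaphenazole as full inhibition.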

[10] = target: Cytochrome P450 3A4 (Homo sapiens) (UniProt P08684); assay: qHTS Assay for Inhibitors and Substrates of Cytochrome P450 3A4 (AID 884); conditions: recombinant CYP3A4, Luciferin-PPXE luminescence; series mostly up to 57.1 µM; further: on the % scale 0 is the no-effect control and ±100 the full control effect; nearly all actives have a fitted effect of over 50% in size
Outline: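 20 nM human CYP3A4 with 25 uM Luciferin-PPXE (at KM) in 200 mM KPO4, preincubated 10 min with compound; NADPH regeneration started a 60 min RT reaction. Luciferin detected by luminescence, normalized to 57 uM ketoconazole as full inhibition.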

[11] = target: Cytochrome P450 2C19 (Homo sapiens) (UniProt P33261); assay: qHTS Assay for Inhibitors and Substrates of Cytochrome P450 2C19 (AID 899); conditions: recombinant CYP2C19, luciferin-H EGE luminescence; series mostly up to 57.1 µM; further: nearly all actives have a fitted effect of over 60% in size; further: potency means the concentration at half of the fitted maximal effect
Cytochrome P450 2C19 (Homo sapiens), sequence (P33261 whole entry, looked up): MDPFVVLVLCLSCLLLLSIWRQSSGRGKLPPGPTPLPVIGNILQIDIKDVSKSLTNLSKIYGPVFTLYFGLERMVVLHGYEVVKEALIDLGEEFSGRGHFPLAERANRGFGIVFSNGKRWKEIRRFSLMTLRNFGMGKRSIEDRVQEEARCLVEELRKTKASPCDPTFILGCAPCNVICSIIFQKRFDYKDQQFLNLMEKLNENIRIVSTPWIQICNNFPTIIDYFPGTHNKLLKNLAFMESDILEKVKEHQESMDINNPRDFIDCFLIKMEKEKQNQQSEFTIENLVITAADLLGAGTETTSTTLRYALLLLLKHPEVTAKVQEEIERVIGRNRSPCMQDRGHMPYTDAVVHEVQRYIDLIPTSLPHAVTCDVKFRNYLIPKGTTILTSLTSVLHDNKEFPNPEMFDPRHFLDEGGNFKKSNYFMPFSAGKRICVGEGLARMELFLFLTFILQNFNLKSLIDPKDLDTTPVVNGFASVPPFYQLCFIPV
Outline: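 Luminescent read-out of luciferin formed from Luciferin-H EGE (10uM, equal to KM). Enzyme 5nM in 50mM KPO4; compound added, 10 min at 37C, then NADPH regenerating system for 60 min at 37C. Full inhibition defined by 57uM ketoconazole.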

[12] = target: Pyruvate kinase PKM (Homo sapiens) (UniProt P14618); assay: qHTS Assay for Activators of Human Muscle Pyruvate Kinase (AID 954; active means well fitted curve in the direction sought with a large enough effect, not every such curve was filed as active;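 further: 0% = uninhibited enzyme and -100% = no enzyme or full thiadiazolimine inhibition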); conditions: purified human muscle pyruvate kinase, luciferase-coupled luminescence, 1 h; series mostly up to 57.5 µM
Pyruvate kinase PKM (Homo sapiens), sequence (P14618 whole entry, looked up): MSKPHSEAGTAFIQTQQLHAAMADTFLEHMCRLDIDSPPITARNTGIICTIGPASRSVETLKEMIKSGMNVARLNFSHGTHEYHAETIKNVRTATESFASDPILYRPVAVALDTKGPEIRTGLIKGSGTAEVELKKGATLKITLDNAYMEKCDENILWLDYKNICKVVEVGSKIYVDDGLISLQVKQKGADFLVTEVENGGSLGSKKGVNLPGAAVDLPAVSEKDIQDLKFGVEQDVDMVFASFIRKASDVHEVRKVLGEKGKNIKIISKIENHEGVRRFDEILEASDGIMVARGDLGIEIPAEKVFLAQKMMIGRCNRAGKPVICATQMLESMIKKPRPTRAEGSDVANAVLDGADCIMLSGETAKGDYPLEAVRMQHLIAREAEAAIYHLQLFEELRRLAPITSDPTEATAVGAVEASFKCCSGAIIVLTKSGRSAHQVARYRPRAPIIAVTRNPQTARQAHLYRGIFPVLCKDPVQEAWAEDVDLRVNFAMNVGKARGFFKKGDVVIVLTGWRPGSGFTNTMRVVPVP
Outline: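 Purified human PKM2 (0.1 nM) with 0.5 mM PEP (Km) and 0.1 mM ADP in 50 mM imidazole pH 7.2, KCl, MgCl2, 1 h at room temperature; ATP formed read by coupled luciferase luminescence. Normalized to no-enzyme/110 uM thiadiazolimine inhibition; 0.3 nM enzyme column for activation.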

[13] = target: alpha-glucosidase (Oryza sativa, rice) (UniProt Q653V4); assay: Counterscreen for Glucocerebrosidase Inhibitors: qHTS Assay for Rice alpha-Glucosidase at pH 5.0 (AID 997); conditions: rice alpha-glucosidase enzyme activity; series mostly up to 76.9 µM;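 further: 0% = full activity with enzyme and -100% = basal without enzyme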
Outline: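 Rice alpha-glucosidase (4 nM final) with 400 uM 4-methylumbelliferyl-alpha-D-glucopyranoside in citrate buffer pH 5.0, 20 min at room temperature, stopped at pH 10; fluorescence 365/440 nm, compounds 0.7 nM–77 uM, AC50 from Hill fits.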

[14] = qHTS Assay for Lipid Storage Modulators (AID 1519; calls by dose curve); conditions: Drosophila S3 cells, BODIPY lipid droplet/cell ratio, laser cytometry, cells loaded with oleic acid; for activity change, negative = inhibition: at 57.5 µM (top of the series)
Outline: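 Cells seeded at 5,000 per well were treated with compounds over a concentration series and loaded with oleic acid (400 uM, as added). Lipid droplet fluorescence (488 nm excitation, 500-530 nm channel) was read by laser-scanning cytometry and normalized to 20 uM Triacsin C.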

[15] = target: Ubiquitin carboxyl-terminal hydrolase 1 (Homo sapiens) (UniProt O94782); assay: Inhibitors of USP1/UAF1: Pilot qHTS (AID 504865); conditions: purified USP1/UAF1, Ub-rhodamine cleavage fluorescence; series mostly up to 114 µM;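 further: rhodamine fluorescence freed from ubiquitin-rhodamine substrate followed over time; top concentration of the series differs between compounds; on the % scale 0 is the no-effect control and ±100 the full control effect; nearly all actives have a fitted effect of over 35% in size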
Ubiquitin carboxyl-terminal hydrolase 1 (Homo sapiens), sequence (O94782 whole entry, looked up): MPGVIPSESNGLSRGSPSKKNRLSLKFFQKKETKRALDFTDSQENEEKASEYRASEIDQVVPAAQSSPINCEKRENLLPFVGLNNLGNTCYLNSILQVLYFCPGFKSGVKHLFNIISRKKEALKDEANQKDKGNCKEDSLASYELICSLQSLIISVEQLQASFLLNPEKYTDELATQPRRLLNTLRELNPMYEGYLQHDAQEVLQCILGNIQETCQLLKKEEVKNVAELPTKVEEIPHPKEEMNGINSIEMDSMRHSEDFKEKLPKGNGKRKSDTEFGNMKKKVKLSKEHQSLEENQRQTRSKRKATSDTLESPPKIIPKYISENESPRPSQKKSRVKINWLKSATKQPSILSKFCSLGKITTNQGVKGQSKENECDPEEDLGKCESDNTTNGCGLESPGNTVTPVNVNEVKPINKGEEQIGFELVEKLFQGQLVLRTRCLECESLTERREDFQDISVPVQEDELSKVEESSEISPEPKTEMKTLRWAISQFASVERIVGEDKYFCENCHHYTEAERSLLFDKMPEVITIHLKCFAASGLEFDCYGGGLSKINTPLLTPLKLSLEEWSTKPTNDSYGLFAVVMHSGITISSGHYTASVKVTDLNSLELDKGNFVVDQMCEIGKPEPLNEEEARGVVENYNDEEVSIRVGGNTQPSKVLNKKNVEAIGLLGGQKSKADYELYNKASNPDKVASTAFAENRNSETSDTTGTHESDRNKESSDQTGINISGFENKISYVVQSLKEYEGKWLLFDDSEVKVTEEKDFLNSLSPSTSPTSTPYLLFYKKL
Outline: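 In 50mM HEPES pH 7.8 containing 0.5mM EDTA, 1mM TCEP, 0.1 mg/ml BSA and 0.01% Tween-20, 1nM USP1/UAF1 is exposed to compound for 15 min, then Ub-Rho (150nM final) is added and fluorescence is read over time.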

[16] = target: DNA dC->dU-editing enzyme APOBEC-3G (Homo sapiens) (UniProt Q9HC16); assay: qHTS for inhibitors of Vif-A3G interactions: Validation (AID 588379); conditions: Vif-A3G protein interaction assay; series mostly up to 46.1 µM; further: 0% is about no effect
DNA dC->dU-editing enzyme APOBEC-3G (Homo sapiens), sequence (Q9HC16 whole entry, looked up): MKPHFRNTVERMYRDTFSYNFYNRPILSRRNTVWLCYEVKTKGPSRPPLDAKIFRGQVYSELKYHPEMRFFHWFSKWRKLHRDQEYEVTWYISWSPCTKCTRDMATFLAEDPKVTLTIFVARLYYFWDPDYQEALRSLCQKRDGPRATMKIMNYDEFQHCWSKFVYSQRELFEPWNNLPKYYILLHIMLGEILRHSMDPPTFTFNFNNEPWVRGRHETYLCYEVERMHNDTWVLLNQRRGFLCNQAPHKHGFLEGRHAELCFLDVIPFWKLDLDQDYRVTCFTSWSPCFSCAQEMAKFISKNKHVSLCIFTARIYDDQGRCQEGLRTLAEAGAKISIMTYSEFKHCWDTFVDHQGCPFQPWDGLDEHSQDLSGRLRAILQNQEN
Outline: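 HeLa cells stably expressing Vif and A3G-eYFP, 700 cells/well, incubated overnight at 37 deg C, then exposed to compound overnight at 37 deg C. Inhibition of Vif-mediated degradation read as increased yellow fluorescence (Ex 488/Em 500-530) by laser-scanning cytometry.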

[17] = system: Zika virus NS2B-NS3 protease; assay: Primary screen GU AMC qHTS for Zika virus inhibitors (AID 1347154); conditions: Zika NS2B-NS3 unlinked protease, AMC fluorogenic substrate; series mostly up to 54.1 µM;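 further: 0% = no-inhibitor control and -100% = no-enzyme control; nearly all actives have a fitted effect of over 70% in size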
Outline: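 Unlinked Zika NS2B hydrophilic domain–NS3 protease complex at 25 nM in 10 mM Tris-HCl pH 8.0, 0.01% Tween 20, with an AMC peptide substrate. Fluorescence change (340/450 nm) over 15 min at room temperature, normalized to controls, fitted to 4-parameter Hill.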

[18] = Primary qHTS for small molecule stabilizers of the endoplasmic reticulum resident proteome: Secreted ER Calcium Modulated Protein (SERCaMP) assay (AID 1508630); conditions: SH-SY5Y GLuc-SERCaMP (Gaussia luciferase released on ER calcium loss) secretion, thapsigargin, luminescence; series mostly up to 38.4 µM; further: on the % scale 0 is the no-effect control and ±100 the full control effect
Outline: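 GLuc-SERCaMP-expressing SH-SY5Y cells, pretreated 16 h with compound, are challenged with thapsigargin to empty ER calcium stores; after 4 h, coelenterazine is added directly to the medium and luminescence is imaged.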

[19] = target: Cytochrome P450 1A2 (Homo sapiens) (UniProt P05177); assay: p450-cyp1a2 (AID 410; calls by dose curve; further: potency means the concentration at half of the fitted maximal effect;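 on activity change, negative = inhibition: -100% = full effect of reference inhibitor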); conditions: recombinant CYP1A2, luciferin-ME demethylation, luminescence; series mostly up to 57 µM
Cytochrome P450 1A2 (Homo sapiens), sequence (P05177 whole entry, looked up): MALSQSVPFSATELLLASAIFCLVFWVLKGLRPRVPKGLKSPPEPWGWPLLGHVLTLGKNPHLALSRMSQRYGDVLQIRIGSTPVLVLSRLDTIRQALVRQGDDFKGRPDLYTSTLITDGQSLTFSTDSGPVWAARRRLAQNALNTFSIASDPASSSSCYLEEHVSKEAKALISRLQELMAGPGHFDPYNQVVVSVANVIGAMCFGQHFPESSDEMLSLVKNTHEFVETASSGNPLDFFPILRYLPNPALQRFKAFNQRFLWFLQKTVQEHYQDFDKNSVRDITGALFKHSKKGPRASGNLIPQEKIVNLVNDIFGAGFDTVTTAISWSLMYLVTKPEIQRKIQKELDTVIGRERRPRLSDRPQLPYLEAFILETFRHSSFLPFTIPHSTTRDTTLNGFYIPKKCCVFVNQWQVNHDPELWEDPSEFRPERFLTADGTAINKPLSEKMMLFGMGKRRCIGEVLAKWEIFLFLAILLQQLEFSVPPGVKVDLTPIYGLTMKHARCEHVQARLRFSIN
Outline: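 20nM CYP1A2 with 100uM Luciferin-ME (at Km) in 100mM KPO4; compound preincubated 10 min, NADPH regeneration added, 60 min at room temperature. Luciferin quantified by luminescence after detection reagent; normalized to 57 uM furafylline.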

[20] = measured here: cell count channel max response
[21] = measured here: lipid channel max response

O=C(O)[C@H]1CN(CCCP(=O)(O)O)CCN1
inactive: activity change, negative = inhibition [1] 1.7% | activity change, negative = inhibition [2] 8.84% | activity, negative = inhibition [3] 7.55% | Potency [4] > 46 µM | Potency [5] > 46 µM | Potency [6] | Potency [7] | outcome [8] | Potency [9] | Potency [10] | Potency [11] | outcome [12] | outcome [13] | activity change, negative = inhibition [14] 5.99% and -0.486% | Potency [15] | Potency [16] | Potency [17] | Potency [18]
-5.69% and -2.47%: max response [14, 20]
0.367% and -3.68%: max response [14, 21]

CC[C@](N)(CCC(=O)O)C(=O)O
15.7%: max response [14, 21]
inactive: Potency [4] > 46 µM | Potency [5] > 46 µM | Potency [6] | activity change, negative = inhibition [14] -0.484% | Potency [15] | Potency [16] | Potency [17] | Potency [18]
active: Potency [19] 20 µM
20.6%: max response [14, 20]

NCCC(=O)O
-21.9%: max response [14, 21]
-17.6%: max response [14, 20]
inactive: Potency [19] | Potency [4] > 46 µM | Potency [5] > 46 µM | Potency [6] | Potency [7] | activity change, negative = inhibition [14] -2.51% | Potency [15] | Potency [16] | Potency [17] | Potency [18]

CN1CCN(CCc2ccc(Cl)c(Cl)c2)CC1
-14.6%: max response [14, 20]
active: Potency [19] 25.1 µM
-12.9%: max response [14, 21]
inactive: Potency [4] > 46 µM | Potency [5] > 46 µM | Potency [6] | Potency [7] | activity change, negative = inhibition [14] -0.655% | Potency [15] | Potency [16] | Potency [17] | Potency [18]

CC(C)(C)NC[C@H](O)COc1cccc2[nH]c(=O)[nH]c12
inactive: activity change, negative = inhibition [1] -7.21% | Potency [19] | Potency [4] > 46 µM | Potency [5] > 46 µM | Potency [6] | Potency [7] | outcome [8] | outcome [12] | outcome [13] | activity change, negative = inhibition [14] -4.86% | Potency [16] | Potency [17] | Potency [18]
-1.97%: max response [14, 20]
-5.55%: max response [14, 21]

N[C@H](Cc1cnc[nH]1)C(=O)O
-11.7%: max response [14, 21]
-9.8%: max response [14, 20]
inactive: Potency [10] | activity change, negative = inhibition [14] -0.699% | Potency [15] | Potency [16] | Potency [17] | Potency [18]

CC(=O)ON(C(C)=O)S(=O)(=O)c1ccc(Cl)cc1
-23.7%: max response [14, 21]
inactive: Potency [19] | Potency [4] > 46 µM | Potency [5] > 46 µM | Potency [6] | Potency [7] | activity change, negative = inhibition [14] -5.19% | Potency [15] | Potency [16] | Potency [17] | Potency [18]
-20.7%: max response [14, 20]

CCC(=O)N[C@@H]1Cc2ccccc2[C@@H](c2ccccc2)C1
13.4%: max response [14, 20]
inactive: Potency [4] > 46 µM | Potency [5] > 46 µM | Potency [6] | activity change, negative = inhibition [14] 10.8% | Potency [16] | Potency [17] | Potency [18]
active: Potency [19] 15.8 µM | Potency [11] 7.94 µM
28.8%: max response [14, 21]
